# Measured values: PubChem BioAssay (NCI)
# About 83,000 compounds went through this panel and 20% of them were active in at least one assay; those are over-represented in the sample as a whole.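 Percent growth is the endpoint: 0 to 100 indicates growth inhibition (40 means 60% inhibition), 0 means no net growth, and negative values indicate cell death.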 Values without a mark were called inactive. The source made the active and inactive calls. How the source made its calls: active means growth percent below 10; inactive means the rest.
# Key:
# Experiment in all cases: NCI-60 one-dose screen, 48 h (100 = growth as untreated, 0 = no growth, -100 = all killed)
# SR leukemia = conditions: 10 µM
# RPMI-8226 leukemia = conditions: 10 µM
# OVCAR-8 ovarian = conditions: 10 µM
# OVCAR-5 ovarian = conditions: 10 µM
# SK-OV-3 ovarian = conditions: 10 µM
# IGROV1 ovarian = conditions: 10 µM
# OVCAR-3 ovarian = conditions: 10 µM
# NCI/ADR-RES ovarian = conditions: 10 µM
# T-47D breast = conditions: 10 µM
# MDA-MB-435 melanoma = conditions: 10 µM
# MCF7 breast = conditions: 10 µM unless noted
# HCT-116 colon = conditions: 10 µM
# HCC-2998 colon = conditions: 10 µM
# KM12 colon = conditions: 10 µM
# OVCAR-4 ovarian = conditions: 10 µM
# BT-549 breast = conditions: 10 µM
# SW-620 colon = conditions: 10 µM
# HS 578T breast = conditions: 10 µM
SMILES,growth (SR leukemia),growth (RPMI-8226 leukemia),growth (OVCAR-8 ovarian),growth (OVCAR-5 ovarian),growth (SK-OV-3 ovarian),growth (IGROV1 ovarian),growth (OVCAR-3 ovarian),growth (NCI/ADR-RES ovarian),growth (T-47D breast),growth (MDA-MB-435 melanoma),growth (MCF7 breast),growth (HCT-116 colon),growth (HCC-2998 colon),growth (KM12 colon),growth (OVCAR-4 ovarian),growth (BT-549 breast),growth (SW-620 colon),growth (HS 578T breast)
CCOc1ccc(/C=N/N=C(N)N)cc1OCC,76.3%,101%,106%,101%,106%,95.9%,107%,109%,88.4%,99%,82.3%,95.8%,101%,108%,,,,
CC(=O)c1ccc(C(C)(C)C)cc1,90.6%,95.5%,98.3%,,101%,96.7%,103%,,98.2%,106%,94.5%,97.5%,96.2%,102%,93.5%,102%,110%,
CCCCC1C(=O)N(c2ccccc2)N(c2ccccc2)C1=O,103%,96.6%,103%,,105%,106%,115%,,109%,108%,115%,102%,109%,,117%,98.8%,106%,114%
O=C(c1ccc(Cl)cc1)c1ccccc1Cl,95.9%,82.8%,89.6%,,96.3%,87.9%,118%,,74.7%,106%,95.7%,87.9%,,119%,97%,91.7%,121%,
CC(=O)OCC1OC(OC2=C(CC=C(C)C)C(=O)c3ccccc3C2=O)C(OC(C)=O)C(OC(C)=O)C1OC(C)=O (configuration not stated),-42.9% (active),-13.1% (active),53.6%,89.7%,84.4%,68%,-33.1% (active),32.4%,-61.3% (active),-17.1% (active),-60.2% (active),1.75% (active),,5.15% (active),,-6.85% (active),11.1%,18%
CN(C)c1nc2c([nH]1)c(=O)n(C)c(=O)n2C,102%,91.7%,96.9%,104%,,101%,,106%,,111%,106%,97%,,109%,112%,103%,102%,93.2%
CCc1nc(N)nc(N)c1-c1ccc(Cl)cc1,57.3%,102%,47.7%,,84%,,116%,56.4%,100%,35%,67.8%,25.4%,75.9%,82.5%,78.4%,67.7%,27.2%,103%
COc1ccc(NC(=O)CCl)cc1,56.3%,55.8%,80.8%,68.2%,87.7%,59%,,77%,62.7%,87%,64.4%,53.5%,99.6%,85.5%,,66.3%,98.3%,
Oc1ccc2c(c1)OCC1(O)Cc3cc(O)c(O)cc3C21 (configuration not stated),78.4%,62.5%,,96.3%,193%,75.3%,93.7%,91.7%,168%,92.3%,103%,84.1%,64.8%,96.5%,38.2%,88.9%,95%,102%
FC(F)(F)c1ccc2c(c1)N(CCCN1CCN(C3CC3)CC1)c1ccccc1S2,7.62% (active),51.9%,46.9%,89.7%,,,24.9%,61.2%,87.8%,57.7%,77.3%,,,59.6%,73.6%,61%,38.9%,75.3%
CCNc1nc2c(cnn2C)c(=O)[nH]1,92.3%,99.8%,,103%,96.2%,84.5%,109%,108%,92.5%,106%,100%,99.2%,105%,108%,109%,102%,97.9%,92.5%
